# Screening data: PubChem, National Center for Advancing Translational Sciences (NCATS)
# JMJD2A Tudor inh: qHTS Assay for Inhibitors of JMJD2A-Tudor Domain. 4.4% of 390,000 active. AlphaScreen JMJD2A-Tudor / H3K4me3 peptide binding. Potency, µM (doses to about 114 µM), usual class: inhibitors. Lysine-specific demethylase 4A (Homo sapiens), O75164; also: nearly all actives have a fitted effect of over 50% in size
# ALOX12 inh: Primary qHTS assay for inhibitors of human arachidonate 12S-lipoxygenase (ALOX12): Round 2 | Potency, µM (titrated, usually from 108 µM), most hits filed as inhibitors | Polyunsaturated fatty acid lipoxygenase ALOX12 (Homo sapiens), P18054 | purified 12hLO, xylenol orange hydroperoxide absorbance | AID 1671190, 2021 | 1.1% of 580,000 active
# Target sequence (P18054 whole entry, looked up): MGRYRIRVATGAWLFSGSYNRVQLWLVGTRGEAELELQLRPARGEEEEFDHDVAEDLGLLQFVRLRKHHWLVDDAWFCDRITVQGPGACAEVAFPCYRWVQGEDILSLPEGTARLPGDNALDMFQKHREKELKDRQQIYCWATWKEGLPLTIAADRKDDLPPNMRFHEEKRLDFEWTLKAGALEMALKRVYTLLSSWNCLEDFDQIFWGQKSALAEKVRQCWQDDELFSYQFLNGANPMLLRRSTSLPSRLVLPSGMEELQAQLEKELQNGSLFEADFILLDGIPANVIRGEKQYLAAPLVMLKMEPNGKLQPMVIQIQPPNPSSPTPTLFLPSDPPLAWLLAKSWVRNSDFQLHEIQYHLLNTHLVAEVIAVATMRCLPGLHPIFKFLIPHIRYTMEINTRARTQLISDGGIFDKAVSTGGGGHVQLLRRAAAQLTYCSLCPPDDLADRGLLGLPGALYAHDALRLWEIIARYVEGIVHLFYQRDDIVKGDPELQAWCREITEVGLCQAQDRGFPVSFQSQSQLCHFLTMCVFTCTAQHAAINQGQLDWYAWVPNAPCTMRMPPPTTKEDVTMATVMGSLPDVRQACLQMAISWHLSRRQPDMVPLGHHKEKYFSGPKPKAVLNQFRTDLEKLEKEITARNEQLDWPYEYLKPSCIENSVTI
#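 Purified human 12hLO at 150 nM in 25 mM Hepes, 0.01% Triton X-100, pH 7.0, preincubated 15 min at room temperature with compound. Reaction started with 40 uM arachidonic acid, 30 min at room temperature. Hydroperoxide measured by Fe-xylenol orange, 573/405 nm absorbance ratio.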
# HP1b binding inh: HTS for Inhibitors of HP1-beta Chromodomain Interactions with Methylated Histone Tails; AlphaScreen HP1-beta / biotin-H3K9me3 peptide binding; Potency, µM (doses to about 114 µM), hits mostly inhibitors; 0.56% of 390,000 active; also: nearly all actives have a fitted effect of over 70% in size
#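 AlphaScreen: HP1-beta (50 nM) preformed 30 min with biotin-H3(1-18)K9me3 peptide (50 nM) in PBS pH 7.4, 0.01% Tween-20. Compound added for 30 min at RT, then streptavidin donor/nickel chelate acceptor beads (10 ug/mL) for 30 min.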
# Sfp PPTase inh: qHTS Assay for Inhibitors of Bacillus subtilis Sfp phosphopantetheinyl transferase (PPTase); 4'-phosphopantetheinyl transferase ffp (Bacillus subtilis), Q9F4F7; Biochemical Sfp PPTase activity, qHTS; Potency, µM, most hits filed as inhibitors; 3.5% of 310,000 active; AID 1490, 2009;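 also: the enzyme is Sfp with the accession as filed and its product quenches rhodamine fluorescence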
#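 Step 1, compound plus 15 nM Sfp-PPTase, 15 min, room temperature. Step 2, add rhodamine-CoA (5 uM) and BHQ-2-YbbR (12.5 uM). Step 3, read 525/598 nm fluorescence at 0 and 30 min.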
# G9a block: qHTS Assay for Inhibitors of Histone Lysine Methyltransferase G9a; Histone-lysine N-methyltransferase EHMT2 (Homo sapiens), Q96KQ7; G9a H3K9 monomethylation, AlphaScreen, 2 h; Potency, µM (top dose mostly 102 µM), actives largely listed as inhibitors; 8.8% of 350,000 active; also: nearly all actives have a fitted effect of over 75% in size
#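 Compounds were preincubated with 20 nM G9a for 15 min, after which biotinylated H3K9 peptide (500 nM) and SAM (20 uM) started a 2 h room-temperature reaction. Monomethylated product was quantified by antibody-based AlphaScreen chemiluminescence.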
# BAZ2B inh: qHTS Assay for Inhibitors of BAZ2B; AlphaScreen BAZ2B-H3K14Ac peptide displacement; Potency, µM (highest dose often 114 µM), hits mostly inhibitors; 4.4% of 360,000 active; also: nearly all actives have a fitted effect of over 60% in size
#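 Protein-peptide AlphaScreen: BAZ2B 50 nM, b-H3K14Ac 50 nM, 1x PBS pH 7.4 + 0.01% Tween-20. Preincubation 30 min RT; cpd 30 min RT (top 110 uM); beads 20 min RT, light-protected.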
# Hits are given with their value; – = inactive; ? = inconclusive; · = not tested or not shown; ! = not active in a repeat; [ ] = remark or other dose. In the library only some 8.7% were active in any assay of this set; here they are far more common. Calls follow the shape of the dose curve; as a rule, active = well fitted curve in the direction sought with a large enough effect; inconclusive = small, poorly fitted or top-dose-only effect, or another doubt; inactive = no such curve, though single readings can be large; an effect the other way counts as inactive or inconclusive.
SMILES,JMJD2A Tudor inh,ALOX12 inh,HP1b binding inh,Sfp PPTase inh,G9a block,BAZ2B inh
Cc1nc2ccc(S(=O)(=O)Nc3cccc(-c4nc5cccnc5s4)c3C)cc2s1,–,–,–,–,50µM,–
CCc1nc2sc3c(O)cc(=O)[nH]c3c2cc1C,–,?,–,?,44.7µM,–
O=C(Cn1cc(S(=O)(=O)Cc2ccccc2F)c2ccccc21)N1CCOCC1,–,–,–,–,22.4µM,–
CCOc1ccc2nc(NC(=O)C(CCSC)NS(=O)(=O)c3cccs3)sc2c1 (stereo unspecified),56µM,·,–,–,?,?
Cn1c(SCC(=O)Nc2c(F)c(F)cc(F)c2F)nc2c(=O)[nH]cnc21,·,–,·,·,·,·
COc1ccc(CN(C)c2nn3c(=O)cc(C)nc3s2)cc1OC,·,–,·,·,·,·
CC(=O)c1cc(F)c(N2CCN(C(=O)Cc3ccccc3)CC2)cc1C,–,–,–,–,?,56µM
CC(C)(C)NC(=O)NC(=O)COC(=O)c1cccc(OC(F)F)c1,–,–,–,–,–,–
O=C(CC1CCCC1)N1CCC(Cc2nc(C3CC3)n[nH]2)C1 (stereo unspecified),·,–,·,·,·,·
COc1cccc(-c2cncnc2Nc2ccc(F)cc2)c1,·,?,·,79µM,–[0.501 µM],·
CCOC(=O)Cc1csc(NC(=O)c2sc3nc4cc(C)ccc4cc3c2N)n1,40µM,?,–,?,71µM,–
COCC1CN(C2CCC2)CC12CCN(S(=O)(=O)c1cnc[nH]1)CC2 (stereo unspecified),·,–,·,·,·,·
CCC(CC)c1nnc(NC(=O)c2ccc3c(c2)OCO3)s1,–,–,?,45µM,22µM,–
Cc1ccsc1/C=N/N1CCN(c2ccccc2)CC1,?,–,–,–,–[2.33 µM],?
CCOc1ccc(C(O)(c2ccccc2)C(CN2CCCC2)c2ccccc2)cc1 (stereo unspecified),14.1µM,–,–,–,–,–
O=C(NCc1ccco1)c1cccc(NS(=O)(=O)c2cccc(F)c2)c1,–,–,–,–,–,–
COc1ccc([N+](=O)[O-])cc1-n1cccc1,?,–,?,–,–,50µM
O=C(c1ccc(S(=O)(=O)Cc2ccccc2F)c([N+](=O)[O-])c1)N1CCCCCC1,–,–,–,–,?,–
CCN(CC)S(=O)(=O)c1cccc(NC(=O)c2ccc(C#N)cc2)c1,–,–,–,–,20µM,–
CCOC(CNC(=O)CS(=O)Cc1nc(-c2cccc(OC)c2)oc1C)OCC (stereo unspecified),·,–,·,·,·,·
O=C1CCCC(=O)C1C(=O)C1CCN(S(=O)(=O)c2ccccc2)CC1,56.2µM,–,?,–,–,–
C[n+]1ccc(/C=C/c2ccccc2O)c2ccccc21,?,?,–,–,25.1µM,?
S=c1nccc(-c2ccccc2)[nH]1,·,13µM,·,·,·,·
O=S1(=O)CCN(Cc2cccc(C(F)(F)F)c2)CC1,–,–,–,–,–,–
CCN(CC)CCNC(=O)c1cccc(NC(=O)C(=O)c2ccccc2NC(C)=O)c1,–,–,–,–,–,–
SMILES,JMJD2A Tudor inh,ALOX12 inh,HP1b binding inh,Sfp PPTase inh,G9a block,BAZ2B inh
O=C(CCCN1C(=O)/C(=C/c2cccc(Br)c2)SC1=S)N1CCOCC1,?,?,?,–,?,–
O=C(CSc1nc2ccccc2c(=O)n1CCC(=O)N1CCN(c2ccccc2)CC1)NCC1CCCO1 (stereo unspecified),56.2µM,–,–,–,–,–
O=C1C(=Cc2cccs2)C(=O)c2ccccc21,–,–,–,–,–,–
O=C(N/N=C/c1cc(Cl)c(O)c(Cl)c1)c1cc2c(ccc3ccccc32)o1,?,–,–,?,·,56µM
CCN(CC)c1ccc(/C=N/NC(=O)c2cc3ccccc3[nH]2)cc1,–,–,–,–,·,?
O=C(CCCc1ccccc1)N1CCn2c(nnc2[C@@H]2C[C@@H](O)CN2Cc2ccccc2)C1,·,–,·,·,·,·
c1ccc(CN2CCC(N3CCN(Cc4ccc5c(c4)OCO5)CC3)CC2)cc1,–,–,–,–,–,–
CCn1cc(S(=O)(=O)N2CCC(C(=O)N3CCCCCCNC(=O)CC3)CC2)cn1,·,–,·,·,·,·
COc1ccc(NC(=O)CN(C)C(=O)c2ccc3ccccc3n2)cc1,–,–,–,·,·,·
COc1cc(N=c2c([N+](=O)[O-])nn(-c3ccc4c(c3)OCCO4)n2O)cc(OC)c1,–,–,–,–,?,?
Cc1ccccc1C(=O)NCC(=O)NNC(=S)NC(=O)c1ccccc1,–,–,–,–,1.12µM,–
CCS(=O)(=O)N1CC(F)(F)C[C@H]1c1nc(-c2cccnc2)no1,·,–,·,·,·,·
CC(C)c1ccccc1-n1c(SCC(=O)c2ccc3c(c2)NC(=O)CO3)nc2ccccc2c1=O,–,–,–,–,40µM,–
CCOc1ccc(NC2=C(Cl)C(=O)N(Cc3ccccc3)C2=O)cc1,?,–,?,–,–,?
Cc1ccc(C(=O)CCC(=O)Nc2ncccc2C)cc1,–,?,–,·,–[12.7 µM],–
CS(=O)(=O)N(Cc1csc(-c2cccs2)n1)C1CCN(C(=O)c2cccc(Cl)c2)CC1,·,–,·,·,·,·
Cc1ccccc1OCC(=O)N/N=C/c1ccc(N2CCOCC2)o1,?,–,–,20µM,–[0.501 µM],?
O=C(CC1CC2CCC1C2)NCc1cccnc1 (stereo unspecified),·,–,·,·,·,·
S=C(Nc1ccc2c(c1)OCCO2)Nc1ccccc1Cl,–,?,–,–,79.4µM,–
Cc1c(C)c2ccc(OCC(=O)Nc3nc4ccccc4[nH]3)cc2oc1=O,·,–,·,·,·,·
